# From PubChem
# Shown are actives, neighbours in structure and some others; about 7.3% of the full set was active somewhere.
# Luc counter – counter-screen: inhibitors of Kinase-Glo firefly luciferase; Kinase-Glo luciferase, ATP luminescence, 8 min; 200,000 compounds, 0.28% hits; Q27757; Potency, µM (top dose mostly 38.3 µM), for the others: at the highest dose activity change, negative = inhibition, usual class: inhibitors; note: % is set by controls: 0 for no effect and ±100 for the full control effect; nearly all actives have a fitted effect of over 60% in size
#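 Light output from Kinase-Glo luciferase with luciferin and 10 uM ATP in 50 mM imidazole pH 7.2, KCl, MgCl2, Tween 20, BSA; compound pin-delivered, 8-min ambient incubation, then luminescence read.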
# ELG1 genotox – genotoxicity induction in ELG1-luciferase HEK293T cells. HEK293T ELG1-luciferase reporter, luminescence, 16 h. Potency, µM (top dose mostly 46 µM), for inactives: top-dose activity change, positive = activation, hits mostly activators. 330,000 compounds, 1.3% hits. AID 504466; note: % of control where 0% means no effect; nearly all actives have a fitted effect of over 60% in size
#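 Step 1: seed 2,000 HEK293T ELG1-luciferase cells per well. Step 2: add compound or DMSO, incubate 16 hr at 37 °C. Step 3: ONE-Glo, 30 min at room temperature, read luminescence.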
# Rab9 prom act – Rab9 promoter activation. Potency, µM (highest dose often 9.22 µM), for inactives: at the highest dose activation, negative = inhibition, hits mostly activators. Huh7 Rab9 promoter-luciferase reporter, luminescence, 24 h. 320,000 compounds, 2.8% hits; note: % of control where 0% means no effect; nearly all actives have a fitted effect of over 60% in size
#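 Huh7 cells stably carrying a Rab9 promoter-luciferase reporter, 1500 cells per well in OP-MEM I with 10% FBS, treated with compound 24 hours at 37C. Luciferase activity read by luminescence after 10 minutes with Amplite reagent.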
# SMN2 splice up – enhancers of SMN2 splice variant expression | AID 1458 | 210,000 compounds, 2.8% hits | HEK293 SMN2-luciferase splicing reporter, luminescence, 30-36 h | Potency, µM (titrated, usually from 46.1 µM), without a hit: top-dose activity change, positive = activation, hits mostly activators; note: % of control where 0% means no effect; nearly all actives have a fitted effect of over 55% in size
#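 qHTS luciferase splicing reporter: luminescence rises when SMN2 exon 7 is included in transfected HEK293 cells. Compound exposure lasted 30-36 h at 37C, with 4.5 mM final sodium butyrate as control, followed by a ONE-Glo read.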
# NPC1 prom act – activates the NPC1 promoter; Huh7 NPC1 promoter luciferase reporter, 24 h; Potency, µM (doses to about 9.22 µM), without a hit: at the highest dose activation, usual class: activators; 320,000 compounds, 2.4% hits; note: % of control where 0% means no effect; nearly all actives have a fitted effect of over 60% in size
#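 Stably transfected Huh7 (NPC1 promoter→luciferase), 1500 cells/well in Opti-MEM + 10% FBS, 2 h settle, then compound 24 h at 37 °C. Luminescence after 10 min with Amplite reagent.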
# FLuc counter – counter-screen for miR-21 project: firefly luciferase inhibitors or activators. P08659. purified FLuc, Km substrates, luminescence inhibition. Potency, µM (series often up to 57.5 µM), without a hit: at the highest dose activity change, negative = inhibition, actives largely listed as inhibitors. 360,000 compounds, 6.9% hits. AID 588342;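 note: plate controls were vehicle for no effect and reference inhibitor for full effect; nearly all actives have a fitted effect of over 55% in size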
# Target sequence (P08659 whole entry, looked up): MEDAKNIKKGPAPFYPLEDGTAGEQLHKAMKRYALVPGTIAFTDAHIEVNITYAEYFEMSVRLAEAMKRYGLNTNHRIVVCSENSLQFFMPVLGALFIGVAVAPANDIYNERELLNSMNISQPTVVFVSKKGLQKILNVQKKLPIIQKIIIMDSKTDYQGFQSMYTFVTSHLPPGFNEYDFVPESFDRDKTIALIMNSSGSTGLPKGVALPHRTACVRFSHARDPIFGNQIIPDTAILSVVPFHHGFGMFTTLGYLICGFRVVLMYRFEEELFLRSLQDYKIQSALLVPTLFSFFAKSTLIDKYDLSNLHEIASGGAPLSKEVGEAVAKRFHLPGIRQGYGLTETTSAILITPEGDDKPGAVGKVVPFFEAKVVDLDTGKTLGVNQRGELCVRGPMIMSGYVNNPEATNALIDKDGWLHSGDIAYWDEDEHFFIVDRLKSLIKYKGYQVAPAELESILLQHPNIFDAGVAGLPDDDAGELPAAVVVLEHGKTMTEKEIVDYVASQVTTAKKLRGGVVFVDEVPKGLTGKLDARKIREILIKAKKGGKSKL
#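 Purified P. pyralis luciferase (10nM final) with 10uM D-luciferin and 10uM ATP (Km levels) in 50mM Tris acetate pH 7.5, 10mM Mg acetate, 0.01% Tween-20, 0.05% BSA; qHTS 6-point titration, ~60 µM downward; luminescence read.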
# An asterisk follows results filed as active; ? = inconclusive; / = no result shown; [ ] = another dose, or the depositor's remark. Calls come from the whole dose curve; as a rule, active = well fitted curve in the direction sought with a large enough effect; inconclusive = small, poorly fitted or top-dose-only effect, or another doubt; inactive = no such curve, though single readings can be large; an effect the other way counts as inactive or inconclusive. Potency is the fitted concentration of half-maximal effect.
SMILES,Luc counter,ELG1 genotox,Rab9 prom act,SMN2 splice up,NPC1 prom act,FLuc counter
CN(C)c1ccc(/C=C2\SC(=S)N(Nc3ncc(C(F)(F)F)cc3Cl)C2=O)cc1,-6.2%,0.3%,-2.3%,7.1%,4.8%,9.53µM*
Cc1cccc(Nc2nc(-c3ccc4c(c3)OCCO4)cs2)c1,-4.0%,2.31µM*,0.891µM*,11.2µM*,2µM*,2.69µM*
CCCCOC(=O)c1cccc(NC(=O)c2cc3ccccc3o2)c1,/,/,/,3.55µM*,/,8.49µM*
COc1ccc(/C=N\NC(=O)C2=NNC(=O)C2C)cc1 (stereo not drawn),?,?,?,7.3%,?,6.01µM*
CCOC(=O)C1CCN(c2ccc(-c3cccs3)nn2)CC1,/,?,3.5%,/,21.8%,0.757µM*
CCOC(=O)N1CCc2c(sc3c2c(=O)n(CCc2ccccc2)c(=O)n3CC(=O)Nc2ccccc2C)C1,/,/,/,-9.5%,/,-0.3%
CCCCN(CC)CCNC(=O)Cn1c(=O)c2cccn2c2cccnc21,/,/,/,/,/,-3.9%
COc1ccc(/C=C2\N=C(c3c(-c4ccccc4)noc3C)OC2=O)cc1OC,-3.1%,2.1%,0.5%,-0.5%,-3.3%,-0.4%
O=c1oc2ccc(Br)cc2cc1-c1csc(-c2ccccc2)n1,/,/,/,/,/,2.3%
COc1ccc(/C=C2\SC(=S)N(CCCC(=O)N3CCCCC3CCO)C2=O)cc1 (stereo not drawn),/,-13.6%,-12.5%,/,-16.7%,16.9µM*
Nn1nnc2ccccc21,-1.1%,1.3%,1.5%[46.1 µM],-6.5%,7.8%[46.1 µM],-18.1%
Cc1ccc(-c2nnc3ccc(SCC(=O)N4CCc5ccccc54)nn23)cc1,-0.2%,11.1%,-0.8%,-13.9%,-3.3%,-0.5%
CCCN1C(=O)/C(=C/c2ccc(N3CCCC3)c(C)c2)NC1=S,-7.2%,2.8%,-0.1%,-31.7%,-0.4%,?
Cc1cc2oc(C(=O)Nc3ccc(S(N)(=O)=O)cc3)cc(=O)c2cc1C,/,/,/,-28.1%,/,-1.9%
COc1cc(/C=C2\SC(=S)N(Nc3ncc(C(F)(F)F)cc3Cl)C2=O)ccc1O,-2.8%,7.0%,-3.3%,-2.8%,-1.1%,8.49µM*
Cc1cc2oc(C(=O)Nc3c(C)n(C)n(-c4ccccc4)c3=O)cc(=O)c2cc1C,/,/,/,25.3%,/,2.4%
COc1ccccc1N1CCN(C(=O)CN2C(=O)COc3ccc(S(=O)(=O)N4CCCC4)cc32)CC1,/,/,/,?,/,-1.1%
c1ccc(-c2ccc(-c3ccc(C4=NCCN4)cc3)o2)cc1,-0.3%[7.66 µM],/,/,21.6%[9.22 µM],/,/
Cc1ccc(-c2csc(NC(=O)c3ccccc3Cl)c2C(=O)O)cc1,/,0.6%,4.5%,/,-4.8%,26.9µM*
CCn1c(C)cc(/C=C2/SC(=O)N(CC(=O)N3CCCC3)C2=O)c1C,/,-9.4%,11.1%,/,7.7%,21.3µM*
Cc1nn(Cc2cccc(F)c2)c(C)c1NC(=O)c1ccc(COc2ccccc2Cl)cc1,-4.0%,-23.6%,2.8%,-66.8%,-3.2%,3.5%
COCc1nn2cc(-c3ccc(C)cc3)nc2s1,/,/,/,2.51µM*,/,1.35µM*
Cc1ccc2c(c1)COc1c3ccc(C(=O)NC(C)C)cc3nn1-2,/,?,?,/,1.58µM*,3.01µM*
O=C(CCCN1CCC(C(=O)c2ccc(F)cc2)CC1)c1ccc(F)cc1,/,-7.8%,-0.4%,/,-1.0%,1.8%
O=C(O)c1ccccc1Nc1ccccc1C(=O)O,-0.8%,4.4%,9.0%,-4.0%,6.3%,-0.5%
SMILES,Luc counter,ELG1 genotox,Rab9 prom act,SMN2 splice up,NPC1 prom act,FLuc counter
O=C(Nc1ccccc1Cl)c1cccc(COc2cc(Cl)ccc2Cl)c1,-2.1%,?,3.98µM*,6.31µM*,2.24µM*,?
COC(=O)c1cc(-c2ccccc2)n[nH]1,3.4%,0.6%,19.6%,1.4%,-1.3%,-16.3%
CCN1C(=O)/C(=C2/C=Cc3cc(C)ccc3N2CC)N(C)C1=S,10µM*,0.3%,-0.7%,-25.0%,0.0%,?
O=C(CSc1nc2ccccc2[nH]1)c1c[nH]c2ccccc12,-1.4%,7.4%,19.5%,13.4%,11.0%,-10.8%
O=c1c(-c2ccc(O)cc2)coc2cc(O)cc(O)c12,-11.5%,16.4µM*,12.6µM*,25.1µM*,5.8µM*,21.3µM*
CCN(CC)c1ccc(C=C2C(=O)OC3(CCCCC3)OC2=O)cc1,-1.3%,-0.2%,9.8%,-5.9%,-5.2%,?
Cc1ccc(-c2cc(C(=O)O)n(Cc3ccccc3)n2)cc1,/,/,/,-20.3%,/,?
COc1cc(Nc2ncc3c(n2)CCN(Cc2cc(F)cc(F)c2)C3)cc(OC)c1,/,/,/,/,/,-3.6%
CN1CCN(C(=O)c2ccc(COc3cc(Cl)ccc3Cl)o2)CC1,/,5.8%,-4.0%,/,-1.2%,-3.0%
O=C(O)c1ccc(-c2nc(-c3ccccc3Cl)cs2)cc1,-8.0%,?,?,17.8µM*,?,16.9µM*
Cc1cc(C(=O)CSc2n[nH]c(N)n2)c(C)n1-c1ccc(F)cc1,1.2%,14.9%,?,-11.6%,?,19µM*
COC(=O)C1=C(C)NC(=O)NC1c1cn(-c2ccccc2)nc1-c1ccc(OC)c(Br)c1 (stereo not drawn),/,/,/,-4.3%,/,-10.0%
O=C(NCCc1ccc(F)cc1)c1cccs1,-3.4%,?,2.51µM*,15.8µM*,2.82µM*,12µM*
CC(C)C(=O)Nc1ccc2nc(SCC(=O)N3CCCC3)sc2c1,/,/,/,/,/,-1.3%
Cc1[nH]n(-c2ccccc2)c(=O)c1/C=C1\C=NN=C1c1ccccc1,/,12.1%,0.4%,/,-0.6%,12µM*
CCS(=O)(=O)CCSc1nc2ccccc2o1,2.0%,0.6%,-4.4%,16.2%,-3.4%,-0.1%
CCOC(=O)C1CCCN(S(=O)(=O)c2ccc(N3CCCCS3(=O)=O)cc2)C1 (stereo not drawn),/,/,/,/,/,0.6%
CCOC(=O)c1ccccc1NC1(c2ccc(OC)cc2)C(=O)c2ccccc2C1=O,/,/,/,/,/,4.4%
Cc1ccc2nc(NC(=O)CCNS(=O)(=O)c3ccc(Br)s3)sc2c1,-1.9%,-3.7%,4.0%,-11.0%,1.2%,19µM*
N#C/C(=C\c1cccs1)c1nc2ccccc2[nH]1,-9.9%,?,?,7.94µM*,?,6.75µM*
O=C(CCCCn1c(=O)c2ccccc2n(CC(=O)Nc2ccc(F)cc2F)c1=O)NCc1ccccc1Cl,/,/,/,-5.4%,/,0.8%
O=C(CCSCc1ccccc1F)N1CCN(c2ccccn2)CC1,0.3%,18.4µM*,?,?,24.1%,19µM*
COc1ccc(S(=O)(=O)c2cn(CC(=O)Nc3cc(C)ccc3C)c3ccccc3c2=O)cc1,/,/,/,6.6%,/,1.4%
